Data: the OligoGym collection

molecular target: AP3B1; experiment: pooled miR-30 sensor sort-seq; sequence = guide strand; settings: shRNA
Further: reference of the scale not given here.

**Q.** For TAGATCTTCATTCTTCTTCAAA, which sensor-assay potency score (higher = more potent) is on record?
**A.** -0.874

**Q.** With TTATGAATCAGATCTATTCTGT as the sequence, how does the sensor-assay potency score (higher = more potent) read?
**A.** 0.754

**Q.** How did the sensor-assay potency score (higher = more potent) turn out when TAAACATATACCAACTTCTTGA was run?
**A.** -0.605

**Q.** TACATTCGGAACAATAAGCTGC was tested. Which sensor-assay potency score (higher = more potent) did it give?
**A.** 0.383

**Q.** With TTTGAATTGACATAGTTGCTAT as the sequence, how does the sensor-assay potency score (higher = more potent) read?
**A.** -0.399

**Q.** Which sensor-assay potency score (higher = more potent) does the source give for TTCTTCAGCATATCGAACCAGG here?
**A.** -0.815

**Q.** For TTTCTTTGAATTGACATAGTTG, which sensor-assay potency score (higher = more potent) is on record?
**A.** -0.577

**Q.** TTCTTTATAACAACCACACTTT was tested. Which sensor-assay potency score (higher = more potent) did it give?
**A.** 0.0495

**Q.** TAGAAGTGAAACATCTTTGGTA was tested. Which sensor-assay potency score (higher = more potent) did it give?
**A.** 0.763

**Q.** With TTGCTTTAGATCTTCATTCTTC as the sequence, how does the sensor-assay potency score (higher = more potent) read?
**A.** 0.267

**Q.** How did the sensor-assay potency score (higher = more potent) turn out when TAAACCTTCAAGATCAGCCATC was run?
**A.** -0.757
